Entries with a potency or affinity are not part of this list. Unmarked numbers belong to inactive results.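 How the source made its calls: active means every repeat run showing a signal drop whose fitted half-maximal concentration is at most twice the top tested concentration; inconclusive means repeat runs disagree, or flat partial drop, or poor fit; inactive means the rest.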
experiment: general mammalian cell viability loss – activator set, cherry-pick, cytotoxicity control for miR-122 modulator project, dose response (AID 720690); conditions: HEK293T viability, CellTiter-Glo luminescence, 48 h; series mostly up to 26 µM; activity change, negative = cytotoxicity: at the top concentration;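 further: 0% = neutral control wells and -100% = MG132 cytotoxic control wells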

Compared with `CNC(=O)c1nc(C)n(-c2cc(Cl)cc(Cl)c2)n1`, `CCCCc1cc(=O)oc2cc(C)cc(OC(C)C(=O)O)c12` (stereo not given) is lower in “activity change, negative = cytotoxicity” value: 17.7% for the first, -8.47% for the second.

Compared with `C[C@@H]1CN([C@@H](C)CO)S(=O)(=O)c2ccc(C#Cc3ccncc3)cc2O[C@@H]1CN(C)C(=O)C1CCOCC1`, `C[C@@H]1CN([C@H](C)CO)C(=O)c2cc(-c3cccc(C#N)c3)cnc2O[C@H]1CN(C)C(=O)C1CCC1` is higher in “activity change, negative = cytotoxicity” value: -7.81% for the first, 5.68% for the second.

First: Cc1cccc(NC(=O)Nc2ccc3c(c2)C(=O)N(C)[C@@H]2CC[C@H](CC(=O)NCc4ccccc4Cl)O[C@H]2CO3)c1
Second: CN1C(=O)c2cc(NC(=O)Nc3ccccc3Cl)ccc2OC[C@H]2O[C@H](CC(=O)O)CC[C@@H]21
The “activity change, negative = cytotoxicity” value of the first is lower: -6.91% for the first, 5.14% for the second.

Going from `COCC(=O)Nc1ccc2c(c1)C(=O)N(C)[C@@H]1CC[C@@H](CC(=O)NCc3ccc(OC)cc3)O[C@H]1CO2` to `COc1ccc(CNC(=O)C[C@H]2CC[C@H]3[C@H](COc4ccc(NC(=O)C(C)C)cc4C(=O)N3C)O2)cc1`, the “activity change, negative = cytotoxicity” value falls from 1.5% to -5.37%.

Compared with `O=S(=O)(Nc1nccs1)c1ccc(NS(=O)(=O)c2cccs2)cc1`, `CCOc1ccc2nc(NS(=O)(=O)c3cccs3)sc2c1` is lower in “activity change, negative = cytotoxicity” value: 15.5% for the first, 4.68% for the second.

Going from `c1cnc(N2CCN(Cc3c[nH]c4ccccc34)CC2)nc1` to `O=C(COc1cccc2ccccc12)Nc1nc2ccccc2[nH]1`, the “activity change, negative = cytotoxicity” value rises from 11.4% to 19.3%.

First: Oc1ccc(-c2nc(-c3ccc(O)c(O)c3)cs2)cc1
Second: CC(=O)N(C[C@H]1N[C@H](CO)[C@@H]1c1ccc(-c2ccccc2)cc1)C(C)C
The “activity change, negative = cytotoxicity” value of the first is lower: -10.1% for the first, -0.118% for the second.

Going from `Cc1[nH]c(=O)c(C#N)cc1-c1ccccc1` to `Cc1ccc(NCC(=O)c2ccccc2)cc1Cl`, the “activity change, negative = cytotoxicity” value rises from -8.29% to 21.2%.

Compared with `N#Cc1cccc(NC(=O)Nc2cccs2)c1`, `CNC(=O)C[C@@H]1CC[C@@H]2[C@@H](COc3ccc(NC(=O)Cc4cccs4)cc3C(=O)N2C)O1` is higher in “activity change, negative = cytotoxicity” value: -33.5% for the first, 11.6% for the second.

Going from `C/C=C/c1ccc([C@H]2[C@H](CO)N[C@H]2CN(CC(C)C)C(=O)c2ccccn2)cc1` to `CCN(C[C@H]1N[C@@H](CO)[C@@H]1c1ccc(C2=CCCC2)cc1)C(=O)c1ccncc1`, the “activity change, negative = cytotoxicity” value falls from -12.9% to -36.7%.

First: C[C@H](CO)N1C[C@H](C)[C@@H](CN(C)CC2CCCCC2)OCCCC[C@H](C)Oc2ccc(NC(=O)Nc3cccc4ccccc34)cc2C1=O
Second: COc1cccc(C(=O)Nc2ccc3c(c2)C(=O)N(C)[C@H]2CC[C@H](CC(=O)NCc4ccc(F)cc4)O[C@@H]2CO3)c1
The “activity change, negative = cytotoxicity” value of the first is lower: -16.2% for the first, 5.32% for the second.

Compared with `CCOC(=O)c1ccc(NC(=O)c2ccc(CN3CCOCC3)cc2)cc1`, `COC(=O)C[C@H]1CC[C@@H]2[C@@H](COc3ccc(NC(=O)Nc4ccc(Cl)cc4)cc3C(=O)N2C)O1` is higher in “activity change, negative = cytotoxicity” value: -13.2% for the first, -8.59% for the second.

Compared with `CCNC(=O)Nc1ccc2c(c1)C(=O)N(C)[C@H]1CC[C@H](CC(=O)NCCOC)O[C@@H]1CO2`, `CC(C)C(=O)Nc1ccc2c(c1)C(=O)N(C)[C@@H]1CC[C@H](CC(=O)O)O[C@H]1CO2` is higher in “activity change, negative = cytotoxicity” value: -2.1% for the first, 7.7% for the second.

First: OC(c1cc(C(F)(F)F)nc2c(Cl)cc(Cl)cc12)C1CCCCN1 (stereo not given)
Second: CN1C(=O)c2cc(NC(=O)c3cccs3)ccc2OC[C@@H]2O[C@@H](CC(=O)NCC(F)(F)F)CC[C@H]21
The “activity change, negative = cytotoxicity” value of the first is lower: -47.8% for the first, -0.216% for the second.

First: c1ccc(CCNc2nnnn2-c2ccccc2)cc1
Second: CCCNC(=O)N1[C@@H]2CN(C(=O)c3ccccc3)c3ccccc3[C@@H]2[C@@H]1CO
The “activity change, negative = cytotoxicity” value of the first is lower: -6.71% for the first, 3.85% for the second.

Compared with `CN(C)C(=O)c1ccc(-c2ccc([C@H]3[C@@H](CO)N4CCCCN(C(=O)C5CCCC5)C[C@@H]34)cc2)cc1`, `COCC(=O)N1[C@H](CO)[C@H]2c3ccccc3N(C(=O)C3CC3)C[C@H]21` is higher in “activity change, negative = cytotoxicity” value: -8.32% for the first, -4.49% for the second.

Going from `CCC(=O)N1[C@H](CO)[C@@H](c2ccccc2)[C@H]1CN(C(C)C)S(C)(=O)=O` to `CO[C@H]1CN(C)C(=O)c2cc(NC(C)=O)ccc2OC[C@@H](C)N(C(=O)CC2CC2)C[C@H]1C`, the “activity change, negative = cytotoxicity” value falls from -14.6% to -21.5%.

Compared with `CCS(=O)(=O)Nc1ccc2c(c1)C(=O)N(C)[C@@H]1CC[C@@H](CC(=O)NCCCN3CCOCC3)O[C@H]1CO2`, `CNC(=O)C[C@@H]1CC[C@@H]2[C@@H](COc3ccc(NC(=O)c4cccc(OC)c4)cc3C(=O)N2C)O1` is higher in “activity change, negative = cytotoxicity” value: -6.8% for the first, 16.2% for the second.

In the case of `CC(=O)Nc1ccc(S(=O)(=O)Nc2ccc(S(=O)(=O)Nc3nc(C)cc(C)n3)cc2)cc1`, the “activity change, negative = cytotoxicity” value is reported as -10.1% [at 12 µM].

First: CC(=O)N1[C@H](CO)[C@@H](c2ccccc2)[C@H]1CN(CC(C)C)C(=O)c1ccccn1
Second: CCCNC(=O)C[C@H]1CC[C@@H]2[C@@H](COc3ccc(NC(=O)c4ccc5c(c4)OCO5)cc3C(=O)N2C)O1
The “activity change, negative = cytotoxicity” value of the first is higher: 7.05% [at 23.5 µM] for the first, -16.7% [at 23.5 µM] for the second.

In the case of `CO[C@@H]1CN(C)C(=O)c2ccc(NC(C)=O)cc2OC[C@@H](C)N(C(=O)c2ccccc2F)C[C@H]1C`, the “activity change, negative = cytotoxicity” value is reported as 3.69% [at 13.5 µM].

Reference: PubChem BioAssay AID720690 (Broad Institute, 2013)
